Source: PubChem
Sampled rows, rich in hits. Any-hit rate of the full collection: about 2.2%.
Cardiac RTF inh – cardiac RTF calcium sensitivity inhibitors, primary screen, biochemical, IANBD-TnC fluorescence, EC70 calcium. Troponin I, cardiac muscle (Homo sapiens) + Troponin T, cardiac muscle (Homo sapiens) + …. IANBD-labeled cardiac RTF, Ca2+ fluorescence. inhibition, % at 7.15 µM. 340,000 tested, 0.12% active. AID 493244, 2011;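 active = inhibition above the mean inhibition of all tested compounds plus 3 SD, cut at about 17% in these data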;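 also: assay run at fixed EC70 calcium of 1.6 mM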
CRFBP-R2 block – antagonists of CRF-BP/CRF-R2 complex, primary screen, cell-based, HEK293, calcium dye fluorescence, uHTS | inhibition, % at 11.8 µM | CRF-induced calcium fluorescence | 350,000 tested, 0.59% active;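 active = inhibition of the ligand-induced calcium signal above about 50% at the single tested concentration, limit read from the data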
cardiac RTF act – cardiac RTF calcium sensitivity activators, primary screen, biochemical, IANBD-TnC fluorescence, EC20 calcium; IANBD-labeled TnC RTF fluorescence at EC20 calcium; 0% EC20 calcium, 100% full calcium; AID 493008, 2010; Troponin I, cardiac muscle (Homo sapiens) + Troponin T, cardiac muscle (Homo sapiens) + …; activation, % at 7.2 µM; 340,000 tested, 0.24% active;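 active = activation above the mean over all tested compounds plus 3 SD, cut at about 30% in these data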;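 also: rise in fluorescence read as greater calcium sensitivity of cardiac thin filaments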
CRFR2-BP ag – agonists of CRF-BP/CRF-R2 complex, primary screen, cell-based, HEK293, calcium dye fluorescence, uHTS; CRF-binding protein / CRF receptor 2 complex (human); calcium dye fluorescence (FLIPR); percent of saturating CRF peptide response; activation, % at 13.2 µM; 350,000 tested, 0.46% active; AID 588473, 2011;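 active = activation of at least 50%, plus an integration ratio under a set limit after plate pattern correction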;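 also: plate controls were neutral control wells without compound for no effect and CRF at EC100 for full effect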
Myeloid diff 2 – induction of myeloid progenitor differentiation, primary screen, cell-based, flow cytometry, MLPCN library | calls only at 10 µM | ER-HoxA9 myeloid progenitors, lysozyme-GFP differentiation | 360,000 tested, 1% active;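 active = normalized GFP-positive differentiation at or above the plate's own cutoff, the solvent-only control mean plus 3 SD; inconclusive = no clear call, values can overlap the other calls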;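 also: cells exposed to compound for four days before flow analysis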
* hit, by the source's call; i = inactive; ? = inconclusive; . = not tested or not shown; + = active, no number; ! = repeats disagree.

SMILES	Cardiac RTF inh	CRFBP-R2 block	cardiac RTF act	CRFR2-BP ag	Myeloid diff 2
COc1ccc(N2CCCC2)c(NC(=O)COc2ccccc2)c1	-15.6	-1.1	-0.4	-0.5	i
COc1ccc(-c2nc3c4ccccc4ccn3c2CC2CCCCC2)cc1OC	.	.	.	.	+
CCN1CCN(Cc2ccc(NC(=O)c3ccc(C)c(NC(=O)N4CCNC4=O)c3)cc2C(F)(F)F)CC1	-7.1	-7.9	10.8	0.8	+!
CCOc1ccccc1NC(=O)CNC(=O)Cc1ccccc1	8.4	52.4*	-0.6	-0.4	i
Cc1ccc(OCC(=O)NNC(=S)NC(=O)c2cccs2)c(C)c1	-2.4	-15.2	2.5	50.5*	i
COc1cccc(C2CC(c3cccs3)=NN2C(=O)CSC2=NN3CCCC(=O)N=C3S2)c1OC (stereo not drawn)	-0.8	12.1	-4.0	-2.6	+
CN1OC[C@@H]2CN(C(=O)CCc3ccccc3)[C@H](c3ccc(N4CCCCC4)cc3)C[C@@H]21	.	.	.	.	i
CC(=O)c1cccc(NC(=O)C2Cc3c(-c4cccc(F)c4)ccnc3O2)c1 (stereo not drawn)	.	.	.	.	i
COc1ccc(NC(=O)NC(C)c2ccc3c(c2)OCO3)c(OC)c1 (stereo not drawn)	0.0	62.9*	-4.6	-3.9	i
O=C(O)[C@H](Cc1ccccc1)NC(=O)N1CCN(c2ccc(F)cc2)CC1	-2.0	-9.4	3.2	0.4	i
COc1ccccc1NC(=O)c1sc2nc(Cc3ccccc3)cc(C(F)(F)F)c2c1N	-2.5	-66.1	7.1	58.1*	i
CCc1ccc(OCC(=O)NNC(=O)c2cnccn2)c(Br)c1	-3.1	-4.1	2.5	-3.5	i
O=C(NCc1ccccc1)C1C(c2ccccc2)=Nc2ccccc2N1C(=O)c1cccnc1 (stereo not drawn)	.	.	.	.	i
COc1ccc(-c2cc(NC(=O)c3cncn3-c3ccccc3)ccc2OC)cc1	-5.5	-4.3	-5.1	0.2	+
CCCCn1c(-c2nonc2NC(=O)c2ccccc2Cl)nc2ccccc21	-15.3	27.9	4.9	4.9	+
COc1ccc(CNC(=O)C(C#N)c2nc3ccccc3nc2N2CCCC2)cc1 (stereo not drawn)	-404.9	-12.0	51.3*	6.1	i
CC1CC(C)C[N+](=C2C=C(N3CCCC3)CC(C)(C)C2)C1 (stereo not drawn)	-6.7	1.5	2.1	-0.6	+
c1ccc(C2=NN(c3ccccc3)CC2)cc1	-3.0	0.4	-2.3	-1.1	i
F[B-](F)(F)c1cncc2ccccc12	-0.5	-4.1	0.1	0.8	i
COc1ccc(NS(=O)(=O)c2ccc(N3CCOCC3)c(NC(=O)C(C)C)c2)cc1	-1.5	100.0*	-3.8	1.9	i
Cc1cc(S(=O)(=O)NC2CCCCC2)ccc1OCC(=O)NCC1CCCO1 (stereo not drawn)	9.1	57.1*	-6.8	-4.6	i
CC1(c2ccc(OC(F)F)cc2)NC(=O)N(CC(=O)Nc2cccc(F)c2)C1=O (stereo not drawn)	4.9	-82.1	-1.0	136.2*	i
O=C(CSc1nnc(COc2ccc(Cl)cc2)o1)N1CCCCC1	-7.5	3.2	-5.1	-0.8	i
COc1cccc(CNC(=O)C2CCN(S(=O)(=O)c3ccc4c(c3)CCC(=O)N4)CC2)c1	-8.1	4.2	2.5	0.1	i
CCCCCCc1cc2cc(C(=O)NC)c(=N)oc2cc1O	-6.5	-306.0	7.1	285.6*	i
SMILES	Cardiac RTF inh	CRFBP-R2 block	cardiac RTF act	CRFR2-BP ag	Myeloid diff 2
Cc1ccc(C#CC[N+](C)(C)CC#Cc2ccccc2)cc1	-4.0	1.1	-3.5	-0.3	i
Nc1c(C(=O)Nc2ccc(S(=O)(=O)N3CCCC3)cc2)sc2nc3ccc(OC(F)(F)F)cc3cc12	-21.5	-43.1	16.1	-1.1	i
Cc1ccc(C)c(COC(=O)c2cccc(S(=O)(=O)N3CCCC3)c2)c1	-2.5	11.8	0.7	3.8	i
O=C(CSc1nnc(-c2cccs2)n1C1CC1)NCC1CCCO1 (stereo not drawn)	-7.0	-4.8	-3.0	0.6	i
Cc1cc(C(F)(F)F)c2c(N)c(C(=O)NC3CC3)sc2n1	-2.3	7.5	2.8	-1.7	i
Cc1nnc(SCC(=O)NCC2COc3ccccc3O2)s1 (stereo not drawn)	-9.6	3.6	-4.2	0.6	i
COc1ccc(OC)c(-c2nnc3n2N=C(c2ccc(OC)c(OCC4CC4)c2)CS3)c1	-8.0	58.9*	-1.6	-0.4	+
O=C(c1ccccc1)N1CCN(c2ncccn2)CC1	-11.4	3.5	6.2	2.2	i
COc1ccc(OC)c2cc3ccccc3cc12	-18.8	-11.2	8.9	15.2	+
O=C(Nc1ccncc1)C1CC(=O)N(Cc2ccccc2)C1 (stereo not drawn)	5.7	-8.9	4.8	3.2	i
COc1ccc(-c2ccc(C3C(C#N)=C(N)Oc4n[nH]c(C)c43)o2)cc1 (stereo not drawn)	-31.6	-223.3	16.0	171.2*	i
CCOc1ccc(-c2nc(N)ncc2Oc2cccc(OC)c2)c(O)c1	13.6	53.7*	4.3	-0.3	i
COc1ccc(-c2cc(NC(C)=O)c3ncc(-c4cccc(C(F)(F)F)c4)n3c2)c(OC)c1	.	.	.	.	i
CC(=NNC(=O)c1ccncc1)c1ccc2ccccc2c1O	-65.9	-328.0	48.3*	296.5*	.
CCOc1ccccc1NC(=O)NC(C)c1ccc2c(c1)OCO2 (stereo not drawn)	4.1	.	-3.1	.	i
COc1cc([N+](=O)[O-])ccc1-c1ccc(/C=N/NC(=O)OC(C)(C)C)o1	-2.4	-28.8	9.6	57.2*	i
COc1cc(N2CCCC2)c(OC)cc1/C=C(/C#N)c1cccc(F)c1	-37.6	-90.1	16.3	46.6	+
O=C(CCCOc1ccc(Cl)cc1)Nc1cccc(C(=O)O)c1	1.9	83.7*	-0.8	-2.1	i
CC(=O)Nc1nnc(S(N)(=O)=O)s1	-5.5	30.8	6.1	0.0	i
O=C(c1cccc(F)c1)N1CCC2(CC1)NCCc1[nH]cnc12	-4.1	-1.6	-4.1	1.2	+
Cc1cc(C)nc(SCc2ccc(C(=O)N/N=C/c3ccncc3)cc2)n1	-2.5	-15.9	0.5	-1.3	i
Cc1cc(C)n(C(CC(=O)N2CCc3ccccc3C2)C(=O)O)n1 (stereo not drawn)	-3.6	10.7	-2.6	0.1	+
CCCCc1ccc(NC(=O)Nc2cnccn2)cc1	-9.4	-5.2	0.1	0.1	+
